Results filed as inconclusive are left out. The source made the active and inactive calls. Unless noted, calls follow the shape of the dose curve; as a rule, active = well fitted curve in either direction with a large enough effect (not every such curve was filed as active); inconclusive = small, poorly fitted or top-dose-only effect, or another doubt; inactive = flat fitted curve, though single readings scatter.
How the values were obtained:
[1] = molecular target: Lysosomal acid glucosylceramidase (Homo sapiens) (UniProt P04062); assay: Glucocerebrosidase-p2 (AID 348; in the data active = potency below about 10 µM; also: potency is read from the fitted curve at half-maximal effect); settings: purified GBA, blue fluorogenic substrate, 40 min
Lysosomal acid glucosylceramidase (Homo sapiens), sequence (P04062 whole entry, looked up): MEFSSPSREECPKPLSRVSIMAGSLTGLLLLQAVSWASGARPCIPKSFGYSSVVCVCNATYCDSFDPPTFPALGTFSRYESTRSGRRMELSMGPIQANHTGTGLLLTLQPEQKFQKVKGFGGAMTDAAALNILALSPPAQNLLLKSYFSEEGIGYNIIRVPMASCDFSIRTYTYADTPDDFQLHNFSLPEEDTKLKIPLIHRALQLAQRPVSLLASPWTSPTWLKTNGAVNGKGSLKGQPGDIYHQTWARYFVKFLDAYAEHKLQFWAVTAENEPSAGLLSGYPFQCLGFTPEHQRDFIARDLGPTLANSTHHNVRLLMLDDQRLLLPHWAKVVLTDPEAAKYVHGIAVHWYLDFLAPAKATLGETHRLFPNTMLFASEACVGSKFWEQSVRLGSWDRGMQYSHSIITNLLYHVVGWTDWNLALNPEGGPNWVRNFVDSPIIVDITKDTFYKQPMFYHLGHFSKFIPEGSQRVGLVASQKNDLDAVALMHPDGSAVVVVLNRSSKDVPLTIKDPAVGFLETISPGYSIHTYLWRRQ
Procedure, shortened: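 Compounds titrated from 0.6 nM upwards against 0.2 nM enzyme in pH 5.9 citric acid/KH2PO4, taurocholate, tween-20; blue fluorogenic substrate 80 uM, 40 min room temperature, stopped and read Ex 365/Em 440 for AC50.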

[2] = AP1 Signaling Pathway (AID 357); settings: ME-180 AP-1-bla reporter, EGF-induced, beta-lactamase ratio, 5 h; at 7.69 µM (top of the series) unless noted;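 also: ME-180 reporter cells stimulated with EGF at its EC50 level; % is scaled to controls: 0 for no effect and ±100 for the full control effect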
Procedure, shortened: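 Modulation of EGF-driven AP-1 transcription was assessed with a beta-lactamase reporter in ME-180 cells. Compound and EC50 EGF were co-incubated 5 hours at 37 °C before 2.5-hour CCF4 loading at room temperature and dual-emission reading.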

[3] = molecular target: Cytochrome P450 1A2 (Homo sapiens) (UniProt P05177); assay: p450-cyp1a2 (AID 410; calls by dose curve; also: potency is read from the fitted curve at half-maximal effect;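 as to activity change, negative = inhibition: -100% = full effect of reference inhibitor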); settings: recombinant CYP1A2, luciferin-ME demethylation, luminescence; series mostly up to 57 µM
Cytochrome P450 1A2 (Homo sapiens), sequence (P05177 whole entry, looked up): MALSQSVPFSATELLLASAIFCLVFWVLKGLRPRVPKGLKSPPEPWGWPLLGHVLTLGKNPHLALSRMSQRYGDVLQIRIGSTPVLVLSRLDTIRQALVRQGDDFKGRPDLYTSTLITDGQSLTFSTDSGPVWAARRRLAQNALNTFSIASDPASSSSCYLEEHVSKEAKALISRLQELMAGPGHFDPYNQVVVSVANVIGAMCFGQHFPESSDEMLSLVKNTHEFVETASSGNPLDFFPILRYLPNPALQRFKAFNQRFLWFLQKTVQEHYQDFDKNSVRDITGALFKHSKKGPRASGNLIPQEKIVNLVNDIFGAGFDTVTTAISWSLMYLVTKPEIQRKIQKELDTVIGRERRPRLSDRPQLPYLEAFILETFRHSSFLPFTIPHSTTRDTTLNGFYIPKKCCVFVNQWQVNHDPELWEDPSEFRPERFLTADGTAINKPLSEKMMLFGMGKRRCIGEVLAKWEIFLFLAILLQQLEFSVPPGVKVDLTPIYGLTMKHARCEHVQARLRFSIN
Procedure, shortened: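 Human CYP1A2 (20nM) demethylated Luciferin-ME at its Km (100uM) in 100mM KPO4. After 10 min compound preincubation, NADPH regeneration ran the reaction 60 min at room temperature. Luciferin was read by luminescence, normalized to 57 uM furafylline.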

[4] = Stat Signaling Pathway (AID 446); settings: ME-180 SIE beta-lactamase reporter, IL-6 stimulated, 5 h; at 7.69 µM (top of the series) unless noted;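 also: ME-180 cervical cancer cells given 40 pM IL-6 alongside compound; SIE-controlled beta-lactamase reporter measured as 460/530 nm FRET emission ratio; % is scaled to controls: 0 for no effect and ±100 for the full control effect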
Procedure, shortened: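 IL-6/STAT signaling read in ME-180 cells via an SIE beta-lactamase reporter. Stimulus was 40 pM IL-6 (its AC50) for 5 hrs, so both activation and inhibition register.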

[5] = molecular target: Glucocorticoid receptor (Homo sapiens) (UniProt P04150); assay: GR-EFC Redistribution (AID 451; calls by dose curve; also: potency is read from the fitted curve at half-maximal effect); settings: CHO-K1 GR-EFC translocation, beta-gal luminescence, 2 h
Glucocorticoid receptor (Homo sapiens), sequence (P04150 whole entry, looked up, the tested form may be a part): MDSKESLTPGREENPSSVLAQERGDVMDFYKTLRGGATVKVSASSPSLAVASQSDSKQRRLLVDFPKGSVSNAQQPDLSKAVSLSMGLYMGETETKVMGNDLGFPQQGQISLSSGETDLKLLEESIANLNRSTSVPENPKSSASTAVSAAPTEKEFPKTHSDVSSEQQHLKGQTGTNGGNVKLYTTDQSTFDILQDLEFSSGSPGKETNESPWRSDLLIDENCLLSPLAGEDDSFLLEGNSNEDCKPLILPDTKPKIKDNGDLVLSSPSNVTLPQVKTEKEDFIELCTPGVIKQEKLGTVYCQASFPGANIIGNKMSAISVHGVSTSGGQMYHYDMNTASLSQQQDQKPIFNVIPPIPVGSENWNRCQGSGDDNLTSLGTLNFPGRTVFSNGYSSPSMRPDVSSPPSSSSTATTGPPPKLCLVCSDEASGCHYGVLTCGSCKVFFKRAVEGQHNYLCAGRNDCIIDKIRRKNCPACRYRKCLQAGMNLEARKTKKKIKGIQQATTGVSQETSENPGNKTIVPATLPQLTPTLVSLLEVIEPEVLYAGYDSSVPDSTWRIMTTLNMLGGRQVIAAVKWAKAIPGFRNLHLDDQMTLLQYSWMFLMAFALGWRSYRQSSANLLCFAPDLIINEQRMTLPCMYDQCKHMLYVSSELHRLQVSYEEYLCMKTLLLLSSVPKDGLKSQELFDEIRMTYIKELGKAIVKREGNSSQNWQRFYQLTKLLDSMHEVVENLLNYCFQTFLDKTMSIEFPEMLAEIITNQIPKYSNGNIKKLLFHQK
Procedure, shortened: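 Translocation of GR-ED fusion to nuclear EA restores b-gal, read by luminescence after 1 h room-temperature detection. Engineered CHO-K1 biosensor cells, 1,000/well, exposed 2 h at 37 C to titrations up to 46 uM final.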

[6] = molecular target: Mitogen-activated protein kinase 10 (Mus musculus) (UniProt Q61831); assay: JNK3 AlphaScreen Assay (AID 530); settings: JNK3 lysate, c-Jun phosphorylation; series mostly up to 57.1 µM;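 also: kinase came from lysate of stimulated human HepG2 cells; signal reports phosphorylation of biotinylated GST-cJun 1-79 at Ser73 with 10 µM ATP; % is scaled to controls: 0 for no effect and ±100 for the full control effect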
Procedure, shortened: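 Room-temperature AlphaScreen kinase assay; pre-activated HepG2 lysate as JNK3 source, biotin-GST-cJun(1-79) substrate, 10 uM ATP, compound 15 min preincubation.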

[7] = molecular target: 3',5'-cyclic-AMP phosphodiesterase 4B (Homo sapiens) (UniProt Q07343); assay: qHTS Assay for Inhibitors of PDE-IV (AID 607; active = well fitted activation curve with a large enough effect in the main read-out, with a control signal flat, not every such curve was filed as active; also: % of control where 0% means no effect); settings: HEK293 ACTOne CNG channel cells, membrane potential fluorescence; series mostly up to 22.9 µM
3',5'-cyclic-AMP phosphodiesterase 4B (Homo sapiens), sequence (Q07343 whole entry, looked up): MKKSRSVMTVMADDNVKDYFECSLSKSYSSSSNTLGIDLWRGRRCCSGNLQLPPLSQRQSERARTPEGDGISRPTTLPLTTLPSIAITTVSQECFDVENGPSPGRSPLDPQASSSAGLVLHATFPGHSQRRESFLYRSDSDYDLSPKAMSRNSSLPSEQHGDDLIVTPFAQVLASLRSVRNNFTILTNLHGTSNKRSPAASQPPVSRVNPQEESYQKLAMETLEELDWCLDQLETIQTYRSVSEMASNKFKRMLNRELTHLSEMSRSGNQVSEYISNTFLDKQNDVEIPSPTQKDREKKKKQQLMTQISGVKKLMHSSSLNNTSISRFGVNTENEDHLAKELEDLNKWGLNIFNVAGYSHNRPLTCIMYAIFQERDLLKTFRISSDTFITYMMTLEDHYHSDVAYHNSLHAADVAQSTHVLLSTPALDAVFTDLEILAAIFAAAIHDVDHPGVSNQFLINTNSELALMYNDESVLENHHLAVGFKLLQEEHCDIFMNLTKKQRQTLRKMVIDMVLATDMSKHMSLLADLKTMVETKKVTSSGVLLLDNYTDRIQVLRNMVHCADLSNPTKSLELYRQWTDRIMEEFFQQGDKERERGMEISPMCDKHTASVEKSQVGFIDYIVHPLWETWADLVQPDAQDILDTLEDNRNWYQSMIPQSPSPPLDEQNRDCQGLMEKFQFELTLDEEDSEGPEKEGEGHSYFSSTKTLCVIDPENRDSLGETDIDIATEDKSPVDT
Procedure, shortened: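 Live HEK293 cells with a modified cyclic nucleotide-gated (CNG) channel report intracellular cAMP via membrane-potential dye fluorescence (ex 535/em 590 nm). Endogenous PDE-IV was targeted. Compounds were tested at up to 22.9 uM final; RO 20-1724 100 uM served as control.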

[8] = qHTS Assay for Lipid Storage Modulators (AID 1519; calls by dose curve); settings: Drosophila S3 cells, BODIPY lipid droplet/cell ratio, laser cytometry, cells loaded with oleic acid; for activity change, negative = inhibition: at 57.5 µM (top of the series)
Procedure, shortened: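 Cells seeded at 5,000 per well were treated with compounds over a concentration series and loaded with oleic acid (400 uM, as added). Lipid droplet fluorescence (488 nm excitation, 500-530 nm channel) was read by laser-scanning cytometry and normalized to 20 uM Triacsin C.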

[9] = Primary qHTS for small molecule stabilizers of the endoplasmic reticulum resident proteome: Secreted ER Calcium Modulated Protein (SERCaMP) assay (AID 1508630; active = well fitted curve in the direction sought with a large enough effect; an effect the other way counts as inactive or inconclusive; also: % is scaled to controls: 0 for no effect and ±100 for the full control effect); settings: SH-SY5Y GLuc-SERCaMP (Gaussia luciferase released on ER calcium loss) secretion, thapsigargin, luminescence; series mostly up to 38.4 µM
Procedure, shortened: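 GLuc-SERCaMP-expressing SH-SY5Y cells, pretreated 16 h with compound, are challenged with thapsigargin to empty ER calcium stores; after 4 h, coelenterazine is added directly to the medium and luminescence is imaged.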

[10] = molecular target: Glucocorticoid receptor (Homo sapiens) (UniProt P04150); assay: GR-GFP Redistribution (AID 450;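 active = compounds whose dose series gives a full or clear partial fitted curve of increased nuclear translocation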; also: potency is read from the fitted curve at half-maximal effect); settings: U2OS GR-GFP nuclear translocation, laser cytometry, 2 h
[11] = molecular target: Cytochrome P450 3A4 (Homo sapiens) (UniProt P08684); assay: qHTS Assay for Activators of Cytochrome P450 3A4 (AID 885; active = well fitted curve in the direction sought with a large enough effect; an effect the other way counts as inactive or inconclusive; also: nearly all actives have a fitted effect of over 65% in size; also: potency is read from the fitted curve at half-maximal effect); settings: recombinant CYP3A4, Luciferin-PPXE luminescence, 60 min; series mostly up to 57.1 µM
Cytochrome P450 3A4 (Homo sapiens), sequence (P08684 whole entry, looked up): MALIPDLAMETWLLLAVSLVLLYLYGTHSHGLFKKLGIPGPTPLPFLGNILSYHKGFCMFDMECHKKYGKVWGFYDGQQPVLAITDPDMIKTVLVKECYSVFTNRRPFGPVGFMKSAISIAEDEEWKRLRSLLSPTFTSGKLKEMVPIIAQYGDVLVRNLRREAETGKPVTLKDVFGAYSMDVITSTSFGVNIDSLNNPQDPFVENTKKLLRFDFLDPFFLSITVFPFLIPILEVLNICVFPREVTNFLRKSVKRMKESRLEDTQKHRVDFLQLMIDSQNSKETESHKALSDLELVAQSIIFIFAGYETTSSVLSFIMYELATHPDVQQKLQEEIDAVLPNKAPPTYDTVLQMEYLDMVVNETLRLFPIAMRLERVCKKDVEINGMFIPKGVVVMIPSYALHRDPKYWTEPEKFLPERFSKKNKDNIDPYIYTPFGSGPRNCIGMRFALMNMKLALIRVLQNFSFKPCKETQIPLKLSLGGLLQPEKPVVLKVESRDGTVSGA
Procedure, shortened: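 Quantitative HTS format: compounds preincubated with 20nM human CYP3A4 and Luciferin-PPXE substrate at KM, reaction started by NADPH regeneration, stopped after 60 min, luciferase luminescence read 20 min later.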

[12] = molecular target: Cytochrome P450 2D6 (Homo sapiens) (UniProt P10635); assay: qHTS Assay for Inhibitors and Substrates of Cytochrome P450 2D6 (AID 891; active = well fitted curve in the direction sought with a large enough effect; an effect the other way counts as inactive or inconclusive; also: potency is read from the fitted curve at half-maximal effect; nearly all actives have a fitted effect of over 60% in size); settings: recombinant CYP2D6, luciferin-ME EGE luminescence; series mostly up to 57.1 µM
Cytochrome P450 2D6 (Homo sapiens), sequence (P10635 whole entry, looked up): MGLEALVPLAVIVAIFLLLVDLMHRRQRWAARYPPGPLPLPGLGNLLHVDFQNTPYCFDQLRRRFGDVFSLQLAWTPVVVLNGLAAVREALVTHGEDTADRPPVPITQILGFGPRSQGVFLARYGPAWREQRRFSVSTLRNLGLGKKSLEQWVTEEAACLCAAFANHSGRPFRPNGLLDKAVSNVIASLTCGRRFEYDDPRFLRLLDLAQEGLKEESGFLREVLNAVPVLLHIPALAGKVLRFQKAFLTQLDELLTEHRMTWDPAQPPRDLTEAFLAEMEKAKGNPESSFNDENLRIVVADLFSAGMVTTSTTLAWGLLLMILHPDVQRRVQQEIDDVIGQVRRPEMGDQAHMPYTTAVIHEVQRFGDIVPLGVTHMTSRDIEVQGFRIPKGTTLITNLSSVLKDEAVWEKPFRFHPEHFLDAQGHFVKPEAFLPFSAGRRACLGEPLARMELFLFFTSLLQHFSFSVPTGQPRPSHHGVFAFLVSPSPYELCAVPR
Procedure, shortened: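 Human CYP2D6 (5 nM) with 30 uM Luciferin-ME EGE (at Km) in 100 mM KPO4, compound preincubated 10 min, then NADPH regeneration system for 60 min at room temperature. Luciferin read by luminescence; normalized to 1.43 uM quinidine.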

[13] = Confirmation and Secondary Assay for Modulators of Hemoglobin Beta Chain Splicing at IVS2 654 locus (AID 910; active = well fitted curve in the direction sought with a large enough effect; an effect the other way counts as inactive or inconclusive;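 also: HeLa cells stably carrying EGFP split by mutant beta-globin IVS2-654 intron; per-well total GFP intensity by laser scanning cytometry after 2-day treatment; % of control where 0% means no effect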); settings: HeLa EGFP-654 splicing reporter, GFP fluorescence, 48 h; series mostly up to 38.3 µM
Procedure, shortened: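 Readout: per-well total peak green fluorescence (488 nm ex, 500–520 nm em) from objects 5–250 µm, reflecting correct splicing of an EGFP-654 reporter. Compounds were applied for 2 days at 37 °C to overnight-plated HeLa EGFP-654 cells; controls were DMSO and 500 nM IVS2-654 PNA.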

[14] = Confirmation and Secondary Assay for Modulators of Hemoglobin Beta Chain Splicing at IVS2 705 locus (AID 930; active = well fitted curve in the direction sought with a large enough effect; an effect the other way counts as inactive or inconclusive;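 also: HeLa cells stably expressing the EGFP-705 splicing reporter; GFP fluorescence per well restored by corrected splicing of the IVS2-705 intron in EGFP; % of control where 0% means no effect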); settings: HeLa EGFP-705 splicing reporter, GFP fluorescence, 48 h; series mostly up to 38.3 µM
Procedure, shortened: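 HeLa EGFP-705 reporter; 500 cells/well, o/n 37C 5% CO2; cpd 2 d; 488 ex/500-520 em laser scan; total peak GFP intensity/well. Ref: 500 nM […] antisense PNA.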

[15] = molecular target: Ubiquitin carboxyl-terminal hydrolase 1 (Homo sapiens) (UniProt O94782); assay: Inhibitors of USP1/UAF1: Pilot qHTS (AID 504865; active = well fitted curve in the direction sought with a large enough effect; an effect the other way counts as inactive or inconclusive;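 also: rhodamine fluorescence freed from ubiquitin-rhodamine substrate followed over time; top concentration of the series differs between compounds; % is scaled to controls: 0 for no effect and ±100 for the full control effect; nearly all actives have a fitted effect of over 35% in size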); settings: purified USP1/UAF1, Ub-rhodamine cleavage fluorescence; series mostly up to 54.9 µM
Ubiquitin carboxyl-terminal hydrolase 1 (Homo sapiens), sequence (O94782 whole entry, looked up): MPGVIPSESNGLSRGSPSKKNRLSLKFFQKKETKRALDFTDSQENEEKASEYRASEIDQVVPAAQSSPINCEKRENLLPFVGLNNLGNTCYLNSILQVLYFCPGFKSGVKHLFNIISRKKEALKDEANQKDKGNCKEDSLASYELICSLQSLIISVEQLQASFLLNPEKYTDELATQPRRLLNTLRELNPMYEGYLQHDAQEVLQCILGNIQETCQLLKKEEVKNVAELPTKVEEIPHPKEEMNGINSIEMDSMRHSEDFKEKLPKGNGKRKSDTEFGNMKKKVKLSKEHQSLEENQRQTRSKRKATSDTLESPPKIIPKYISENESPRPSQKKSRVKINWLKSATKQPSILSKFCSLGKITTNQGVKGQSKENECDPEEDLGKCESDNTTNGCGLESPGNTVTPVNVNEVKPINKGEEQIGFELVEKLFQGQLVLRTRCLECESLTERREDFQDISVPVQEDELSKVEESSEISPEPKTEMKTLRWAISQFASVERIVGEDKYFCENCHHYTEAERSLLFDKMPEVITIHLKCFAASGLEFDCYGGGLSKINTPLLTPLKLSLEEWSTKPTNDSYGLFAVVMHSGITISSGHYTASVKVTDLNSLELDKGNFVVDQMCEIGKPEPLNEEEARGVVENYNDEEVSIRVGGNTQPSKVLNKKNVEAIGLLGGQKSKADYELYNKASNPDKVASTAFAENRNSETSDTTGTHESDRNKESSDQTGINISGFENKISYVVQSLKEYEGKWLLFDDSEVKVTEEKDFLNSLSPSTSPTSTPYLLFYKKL
Procedure, shortened: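 In 50mM HEPES pH 7.8 containing 0.5mM EDTA, 1mM TCEP, 0.1 mg/ml BSA and 0.01% Tween-20, 1nM USP1/UAF1 is exposed to compound for 15 min, then Ub-Rho (150nM final) is added and fluorescence is read over time.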

[16] = molecular target: Cytochrome P450 3A4 (Homo sapiens) (UniProt P08684); assay: qHTS Assay for Inhibitors and Substrates of Cytochrome P450 3A4 (AID 884; active = well fitted curve in the direction sought with a large enough effect; an effect the other way counts as inactive or inconclusive; also: nearly all actives have a fitted effect of over 50% in size; also: potency is read from the fitted curve at half-maximal effect); settings: recombinant CYP3A4, Luciferin-PPXE luminescence; series mostly up to 57.1 µM
Procedure, shortened: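 20 nM human CYP3A4 with 25 uM Luciferin-PPXE (at KM) in 200 mM KPO4, preincubated 10 min with compound; NADPH regeneration started a 60 min RT reaction. Luciferin detected by luminescence, normalized to 57 uM ketoconazole as full inhibition.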

[17] = qHTS Assay for Identification of Small Molecule Agonists for Hypoxia Response Element Signaling Pathway (AID 914; active = well fitted activation curve with a large enough effect in the signal ratio, with a control signal flat, not every such curve was filed as active; the % refers to the signal ratio; also: % of control where 0% means no effect); settings: ME-180 (cervical carcinoma) HRE-bla reporter, beta-lactamase ratio, CoCl2, 17 h; activation: stronger effect = higher value
Procedure, shortened: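 Read-out: CCF4 FRET ratio of 460nm to 530nm emission (excitation 405nm) after 2.5 hours at room temperature, taken from HRE-bla ME-180 cells that had been exposed to compound and EC50 CoCl2 for 17 hours.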

[18] = measured here: cell count channel max response
[19] = measured here: lipid channel max response

O=S(=O)(c1ccccc1)N1CCC2(CCN(Cc3nccs3)CC2)CC1
inactive: Potency [1] > 11.4 µM | activity change, negative = inhibition [2] 19.1% | Potency [3] | activity, negative = inhibition [4] -4.54% | Potency [5] > 46 µM | Potency [6] | Potency [7] | activity change, negative = inhibition [8] 0.281% | outcome [9]
4.88%: max response [8, 18]
7.01%: max response [8, 19]

CN1CCC2(CC1)CCN(S(=O)(=O)c1ccccc1)CC2
8%: max response [8, 18]
9.03%: max response [8, 19]
inactive: Potency [1] > 11.4 µM | activity change, negative = inhibition [2] -4.78% | Potency [3] | activity, negative = inhibition [4] -1.02% | Potency [5] > 46 µM | Potency [6] | Potency [7] | activity change, negative = inhibition [8] -2.86% | outcome [9]

CN(C)c1ccc(-c2nc(NCc3cccnc3)c3ccccc3n2)cc1
-5.05%: max response [8, 19]
-14.2%: max response [8, 18]
inactive: activity change, negative = inhibition [2] -8.92% | activity, negative = inhibition [4] 19.7% | Potency [10] > 46 µM | Potency [5] > 46 µM | Potency [6] | Potency [7] | Potency [11] | Potency [13] | outcome [14] | activity change, negative = inhibition [8] 8.26% | Potency [15] | outcome [9]
active: Potency [1] 9.34 µM | Potency [3] 1.58 µM | Potency [12] 7.94 µM

COCC(=O)N1CCC2(CCN(Cc3ccccc3OC)CC2)CC1
-22.5%: max response [8, 18]
-24%: max response [8, 19]
inactive: Potency [1] > 11.4 µM | activity change, negative = inhibition [2] -3.62% | Potency [3] | activity, negative = inhibition [4] -4.34% | Potency [5] > 46 µM | Potency [6] | Potency [7] | activity change, negative = inhibition [8] -2.32% | outcome [9]

CC(C)CN1CCC2(CC1)CCN(S(=O)(=O)c1ccccc1)CC2
3.86%: max response [8, 19]
inactive: Potency [1] > 11.4 µM | activity change, negative = inhibition [2] -4.17% | Potency [3] | activity, negative = inhibition [4] -1.58% | Potency [5] > 46 µM | Potency [6] | Potency [7] | activity change, negative = inhibition [8] 2.93% | outcome [9]
-0.0585%: max response [8, 18]

COc1ccc(C(=O)N2CCC3(CC2)CCN(C(c2ccccc2)c2ccccc2)CC3)cc1
13.4%: max response [8, 18]
active: Potency [11] 3.16 µM
21.1%: max response [8, 19]
inactive: Potency [1] > 11.4 µM | activity change, negative = inhibition [2] 4.01% | Potency [3] | activity, negative = inhibition [4] -17.5% | Potency [5] > 46 µM | Potency [6] | Potency [7] | Potency [16] | activity change, negative = inhibition [8] 2.48% | outcome [9]

N#Cc1ccc(CN2CCC3(CC2)CCN(C(=O)c2cc(C(F)(F)F)cc(C(F)(F)F)c2)CC3)cc1
11%: max response [8, 19]
7.25%: max response [8, 18]
inactive: Potency [1] > 11.4 µM | activity change, negative = inhibition [2] 7.04% | Potency [3] | activity, negative = inhibition [4] 3.33% | Potency [5] > 46 µM | Potency [6] | Potency [7] | activity change, negative = inhibition [8] 1.9% | outcome [9]

COc1ccccc1-c1nc(NCCNC(C)=O)c2ccccc2n1
8.82%: max response [8, 18]
inactive: Potency [1] > 11.4 µM | activity change, negative = inhibition [2] -11.3% | activity, negative = inhibition [4] 5.28% | Potency [10] > 46 µM | Potency [5] > 46 µM | Potency [6] | Potency [7] | Potency [13] | activation [17] -0.258% | outcome [14] | activity change, negative = inhibition [8] 5.2% | Potency [15] | outcome [9]
active: Potency [3] 15.8 µM | Potency [12] 6.31 µM
14.5%: max response [8, 19]

Cc1noc(C)c1C(=O)N1CCC2(CCCN(Cc3ccc(C#N)cc3)C2)CC1
33.4%: max response [8, 19]
inactive: Potency [1] > 11.4 µM | activity change, negative = inhibition [2] 4.42% | Potency [3] | activity, negative = inhibition [4] 3.17% | Potency [5] > 46 µM | Potency [6] | Potency [7] | activity change, negative = inhibition [8] 6.31% | outcome [9]
22.7%: max response [8, 18]

COc1ccc(NC(=O)N2CCCC3(CCN(S(=O)(=O)c4ccccc4)CC3)C2)cc1
inactive: Potency [1] > 11.4 µM | activity change, negative = inhibition [2] -4.9% | Potency [3] | activity, negative = inhibition [4] -19% | Potency [5] > 46 µM | Potency [6] | Potency [7] | Potency [11] | activity change, negative = inhibition [8] 2.57% | outcome [9]
active: Potency [16] 7.94 µM
6.07%: max response [8, 18]
10.9%: max response [8, 19]

O=C(Oc1ccccc1)N1CCC2(CC1)CCN(c1ccncc1)CC2
-5.74%: max response [8, 18]
inactive: Potency [1] > 11.4 µM | activity change, negative = inhibition [2] 9.96% | Potency [3] | activity, negative = inhibition [4] 16.5% | Potency [5] > 46 µM | Potency [6] | Potency [7] | activity change, negative = inhibition [8] 1.8% | outcome [9]
-3.08%: max response [8, 19]

COCC(=O)N1CCC2(CCCN(Cc3ccccc3)C2)CC1
27.9%: max response [8, 19]
22.3%: max response [8, 18]
inactive: Potency [1] > 11.4 µM | activity change, negative = inhibition [2] -19.3% | Potency [3] | activity, negative = inhibition [4] 0.327% | Potency [5] > 46 µM | Potency [6] | Potency [7] | activity change, negative = inhibition [8] 2.23% | outcome [9]

CN(C)Cc1ccccc1-c1cc(-n2ccnc2)ncn1
inactive: Potency [1] > 11.4 µM | activity change, negative = inhibition [2] -2.52% | activity, negative = inhibition [4] 1.39% | Potency [10] > 46 µM | Potency [5] > 46 µM | Potency [6] | Potency [7] | Potency [11] | Potency [13] | outcome [14] | activity change, negative = inhibition [8] 11.3% | Potency [15] | outcome [9]
4.13%: max response [8, 18]
active: Potency [3] 5.01 µM | Potency [12] 2.51 µM
14.2%: max response [8, 19]

Reference: PubChem BioAssay (NCATS)
